Experiment [1] concerns the target Nuclear receptor subfamily 1 group I member 3 (Homo sapiens) (UniProt Q14994). Briefly: ATG_CAR_TRANS: Attagene TRANS-FACTORIAL HepG2 Assay for human Constitutive Androstane Receptor (CAR) (AID 2282969).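 Note: activators raise reporter mRNA above DMSO so AC50 marks induction.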 Conditions: HepG2 Attagene TRANS-FACTORIAL CAR reporter. In short, it runs like this: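 Readout is reporter mRNA induction, quantified by fluorescent primer extension and capillary electrophoresis after RT-PCR. Cells were HepG2 transiently carrying chimeric NR-Gal4 constructs with GAL4-UAS reporters, treated for 24 h; activity scored upward from DMSO.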

Experiment [2] has as its target X-box-binding protein 1 (Homo sapiens) (UniProt P17861). Briefly: ATG_Xbp1_CIS: Attagene CIS-FACTORIAL HepG2 Assay for human X-box Binding Protein 1 (XBP1) (AID 2282972; active = hit-call score of the fitted dose curve at least 0.9, where 1 is the maximum; inactive = score below 0.9). The conditions noted are these: HepG2 XBP1 cis-element reporter, Attagene multiplex; actives raise or lower the signal. In short, it runs like this: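 HepG2, transient MRTU transfection (cis-promoter driven), 24 h compound exposure. Total RNA → oligo(dT) RT → PCR → 6-FAM labeling → HpaI cut → CE. Bidirectional fit vs DMSO.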

Experiment [3] is described as follows: ATG_GAL4_TRANS: Attagene TRANS-FACTORIAL HepG2 Assay for GAL4 (Internal Marker) (AID 2282976). Conditions: HepG2 Attagene TRANS GAL4 internal marker reporter. The procedure, abridged: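 RT-PCR/capillary electrophoresis readout of reporter mRNA. HepG2, transient MRTU transfection (GAL4-UAS reporters), 24 h compound exposure. Background-control endpoint, positive direction vs DMSO baseline.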

Experiment [4] has as its target Oxysterols receptor LXR-alpha (Homo sapiens) (UniProt Q13133). Briefly: ATG_LXRa_TRANS: Attagene TRANS-FACTORIAL HepG2 Assay for human Liver X Receptor alpha (LXRa) (AID 2282980). Conditions: HepG2 Attagene TRANS reporter, LXRa transactivation. The procedure, abridged: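 Read-out: reporter transcript levels by RT-PCR plus capillary electrophoresis, fluorescence intensity. Transiently transfected HepG2, exogenous NR-GAL4 chimera, GAL4-UAS reporters; 24 h compound exposure. Activity = increase over DMSO negative control.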

Experiment [5] in a line: ATG_M_06_TRANS: Attagene TRANS-FACTORIAL HepG2 Assay for M06 Transcription Factor (Internal Marker) (AID 2282983). The conditions noted are these: HepG2 Attagene TRANS M06 internal marker reporter. In short, it runs like this: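 After a 24 h chemical treatment of transfected HepG2, RNA underwent DNase I treatment, reverse transcription and reporter-specific PCR; labelled, HpaI-digested products were sized by capillary electrophoresis. Signal increase relative to DMSO defined activity.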

Experiment [6] can be described thus: ATG_M_32_TRANS: Attagene TRANS-FACTORIAL HepG2 Assay for M32 Transcription Factor (Internal Marker) (AID 2282984).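 Note: transcript level of a background control reporter unit measured by RT-PCR and capillary electrophoresis.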 Conditions: HepG2 Attagene TRANS M32 internal marker reporter. The procedure, abridged: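 Using transiently transfected HepG2 cells exposed to test chemicals for 24 h, reporter transcripts are converted to labelled cDNA fragments and quantified by capillary electrophoresis. DMSO defines the activity baseline.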

The target in experiment [7] is Transcriptional activator Myb (Homo sapiens) (UniProt P10242). Briefly: ATG_Myb_CIS: Attagene CIS-FACTORIAL HepG2 Assay for human Myeloblastosis (Myb) Proto-Oncogene Transcription Factor (AID 2282986; active = hit-call score of the fitted dose curve at least 0.9, where 1 is the maximum; inactive = score below 0.9). Conditions: HepG2 Attagene CIS-FACTORIAL Myb reporter transcription; actives raise or lower the signal. The procedure, abridged:
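Reporter mRNA is quantified by RT-PCR and capillary electrophoresis 24 h after dosing HepG2 cells transfected with cis-regulated reporter units, which track endogenous transcription factor activity. Gain and loss of signal are fitted versus DMSO baseline.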

Experiment [8] addresses Nuclear respiratory factor 1 (Homo sapiens) (UniProt Q16656). Briefly: ATG_NRF1_CIS: Attagene CIS-FACTORIAL HepG2 Assay for human Nuclear Respiratory Factor 1 (NRF1) Orphan Gene (AID 2282987; active = hit-call score of the fitted dose curve at least 0.9, where 1 is the maximum; inactive = score below 0.9). Conditions: HepG2 NRF1 cis-element reporter, Attagene multiplex; actives raise or lower the signal. In short, it runs like this:
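Endogenous NRF1-driven reporter transcription in transfected HepG2 cells after 24 h treatment. Readout: RT-PCR products, 6-FAM labelled and resolved by capillary electrophoresis; changes fitted both directions relative to DMSO.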

A short description of experiment [9]: ATG_NFI_CIS: Attagene CIS-FACTORIAL HepG2 Assay for human Nuclear Factor I (NFI) (AID 2282989; active = hit-call score of the fitted dose curve at least 0.9, where 1 is the maximum; inactive = score below 0.9). Conditions: HepG2 cis-regulatory reporter, NFI response element transcription; actives raise or lower the signal. The procedure, abridged:
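After transient transfection of HepG2 with cis-promoter reporter constructs and 24 h dosing, RNA is reverse-transcribed, amplified, 6-FAM end-labelled and HpaI-digested before capillary analysis. Bidirectional curve fitting against DMSO.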

The target of experiment [10] is Myc proto-oncogene protein (Homo sapiens) (UniProt P01106). Briefly: ATG_Myc_CIS: Attagene CIS-FACTORIAL HepG2 Assay for human Myelocytomatosis (Myc) Proto-Oncogene Transcription Factor (AID 2282990; active = hit-call score of the fitted dose curve at least 0.9, where 1 is the maximum; inactive = score below 0.9). Conditions: HepG2, Attagene cis-reporter transcription factor activity; actives raise or lower the signal. The procedure, abridged: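 HepG2, transient MRTU transfection (cis promoters, endogenous TFs); 24 h dosing; TriZol RNA → oligo(dT) RT → PCR → 6-FAM primer extension → HpaI cut → CE. Bidirectional fit vs DMSO.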

For experiment [11], the target named is Bile acid receptor (Homo sapiens) (UniProt Q96RI1). Briefly: ATG_FXR_TRANS: Attagene TRANS-FACTORIAL HepG2 Assay for Farnesoid X Receptor (FXR) (AID 2282979).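 Note: hits raise reporter mRNA above DMSO so AC50 marks FXR activation.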 The conditions noted are these: HepG2 Attagene TRANS FXR-GAL4 reporter transcription. The procedure, abridged:
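Read-out: fluorescent reporter transcripts quantified by capillary electrophoresis after RT-PCR of total RNA. Source cells were HepG2 transiently carrying chimeric NR-GAL4 plus GAL4-UAS reporter units, dosed 24 h. Activity fitted upward relative to DMSO baseline.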

In experiment [12] the target is Nuclear receptor subfamily 4 group A member 2 (Homo sapiens) (UniProt P43354). Briefly: ATG_NURR1_TRANS: Attagene TRANS-FACTORIAL HepG2 Assay for human Nuclear Receptor Related Protein 1 (NURR1) (AID 2282985). The conditions noted are these: HepG2 Attagene TRANS reporter, mRNA readout. In short, it runs like this: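 Cells: HepG2, transiently transfected. Exposure: 24 h. Detection: fluorescence of labelled RT-PCR products separated by capillary electrophoresis; upward fit versus DMSO.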

Experiment [13] in a line: ATG_M_19_TRANS: Attagene TRANS-FACTORIAL HepG2 Assay for M19 Transcription Factor (Internal Marker) (AID 2282974). The conditions noted are these: HepG2 Attagene TRANS-FACTORIAL M19 internal marker reporter. The procedure, abridged:
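Background-control readout: after 24 h chemical exposure of transfected HepG2 carrying GAL4-driven reporter units, RNA was reverse-transcribed, amplified, fluorescently labeled and sized by capillary electrophoresis; gain-of-signal fit against DMSO.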

Experiment [14] concerns the target Hepatocyte nuclear factor 4-alpha (Homo sapiens) (UniProt P41235). Briefly: ATG_HNF4a_TRANS: Attagene TRANS-FACTORIAL HepG2 Assay for human Hepatocyte Nuclear Factor 4 alpha (HNF4a) (AID 2282982). The conditions noted are these: HepG2 HNF4a transactivation reporter, mRNA readout. The procedure, abridged: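 Transfected HepG2 reporter cells are dosed for 24 h; reporter RNA is reverse-transcribed, amplified, fluorescently labelled and HpaI-digested before CE sizing. Positive-direction fit against DMSO.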

The target of experiment [15] is Estrogen receptor (Homo sapiens) (UniProt P03372). Briefly: ATG_ERa_TRANS: Attagene TRANS-FACTORIAL HepG2 Assay for human Estrogen Receptor alpha (ERa) (AID 2282970). Conditions: HepG2 Attagene TRANS ERa GAL4 reporter, mRNA. The procedure, abridged: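 After 24 h of compound treatment, RNA from HepG2 cells bearing transfected GAL4-UAS reporter constructs is converted to cDNA, amplified and fluorescently labelled. Capillary electrophoresis resolves the ERa-linked reporter; DMSO serves as negative control.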

Experiment [16] has as its target Steroid hormone receptor ERR1 (Homo sapiens) (UniProt P11474). Briefly: ATG_ERRa_TRANS: Attagene TRANS-FACTORIAL HepG2 Assay for human Estrogen-Related Receptor alpha (ERRa) (AID 2282971). The conditions noted are these: HepG2 Attagene TRANS reporter, ERRa transactivation. The procedure, abridged:
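Transfected HepG2, 24 h dosing, ERRa-Gal4 chimera driving GAL4-UAS reporter. Readout: reporter mRNA via RT-PCR plus capillary electrophoresis (fluorescence). Positive direction vs DMSO control.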

The target of experiment [17] is Oxysterols receptor LXR-beta (Homo sapiens) (UniProt P55055). Briefly: ATG_LXRb_TRANS: Attagene TRANS-FACTORIAL HepG2 Assay for human Liver X Receptor beta (LXRb) (AID 2282981). The conditions noted are these: HepG2 Attagene TRANS GAL4-LXRb reporter, mRNA. In short, it runs like this: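 Cells: HepG2, transiently transfected with GAL4-UAS reporter units plus LXRb-Gal4 fusion. Treatment: 24 h. Detection: reporter mRNA by RT-PCR, 6-FAM labelling, HpaI digestion, capillary electrophoresis.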

Experiment [18] concerns the target Glucocorticoid receptor (Homo sapiens) (UniProt P04150). Briefly: ATG_GR_TRANS: Attagene TRANS-FACTORIAL HepG2 Assay for human Glucocorticoid Receptor (GR) (AID 2282978).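 Note: activators score as hits since higher reporter transcript over DMSO is fitted.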 The conditions noted are these: HepG2 Attagene TRANS GR reporter, mRNA transcription. The procedure, abridged: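 Readout is reporter transcript from a chimeric GR-Gal4 acting on GAL4-UAS in transfected human HepG2 liver cells after 24 h exposure, quantified by RT-PCR and capillary electrophoresis. Activation fitted upward against DMSO.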

Experiment [19] addresses Androgen receptor (Homo sapiens) (UniProt P10275). Briefly: ATG_AR_TRANS: Attagene TRANS-FACTORIAL HepG2 Assay for human Androgen Receptor (AR) (AID 2282973). Conditions: HepG2 Attagene TRANS-FACTORIAL AR reporter transcription. In short, it runs like this: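 Readout is reporter transcript abundance, quantified by fluorescent RT-PCR products separated on capillary electrophoresis. Human HepG2 liver cells carried transiently transfected NR-Gal4 chimera plus GAL4-UAS reporter constructs and were dosed for 24 h; activity scored upward versus DMSO.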

The target in experiment [20] is Estrogen-related receptor gamma (Homo sapiens) (UniProt P62508). Briefly: ATG_ERRg_TRANS: Attagene TRANS-FACTORIAL HepG2 Assay for human Estrogen-Related Receptor gamma (ERRg) (AID 2282977).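 Note: hits increase reporter signal over DMSO so potencies reflect activators.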 The conditions noted are these: HepG2 Attagene TRANS reporter, ERRg transactivation. In short, it runs like this:
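Transient HepG2 transfectants, 24 h compound exposure, GAL4-UAS reporter mRNA by RT-PCR/6-FAM labelling/capillary electrophoresis; positive direction vs DMSO.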

Structures are written as SMILES. Records with an inconclusive call do not appear. Activity calls are given as the source filed them. Rule for the calls, unless noted: active = hit-call score of the fitted dose curve at least 0.9, where 1 is the maximum; inconclusive = response in the unintended direction; inactive = score below 0.9.

Chain of Nuclear receptor subfamily 4 group A member 2 (Homo sapiens) (P43354 whole entry, looked up): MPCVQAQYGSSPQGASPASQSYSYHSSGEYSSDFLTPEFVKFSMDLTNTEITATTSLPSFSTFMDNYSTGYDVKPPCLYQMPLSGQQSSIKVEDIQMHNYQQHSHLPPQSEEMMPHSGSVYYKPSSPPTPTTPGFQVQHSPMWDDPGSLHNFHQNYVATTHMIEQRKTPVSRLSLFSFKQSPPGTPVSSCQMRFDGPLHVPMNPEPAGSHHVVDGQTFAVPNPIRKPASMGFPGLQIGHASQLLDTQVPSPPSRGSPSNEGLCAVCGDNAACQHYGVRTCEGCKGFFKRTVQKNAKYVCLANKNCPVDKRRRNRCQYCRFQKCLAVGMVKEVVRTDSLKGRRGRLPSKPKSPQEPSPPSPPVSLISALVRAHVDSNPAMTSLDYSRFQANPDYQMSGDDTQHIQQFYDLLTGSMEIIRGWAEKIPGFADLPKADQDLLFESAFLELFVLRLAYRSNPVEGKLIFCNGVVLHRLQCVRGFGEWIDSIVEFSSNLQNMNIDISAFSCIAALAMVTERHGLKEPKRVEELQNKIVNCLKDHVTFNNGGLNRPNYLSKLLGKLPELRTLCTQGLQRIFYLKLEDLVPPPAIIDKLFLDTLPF
Chain of Hepatocyte nuclear factor 4-alpha (Homo sapiens) (P41235 whole entry, looked up): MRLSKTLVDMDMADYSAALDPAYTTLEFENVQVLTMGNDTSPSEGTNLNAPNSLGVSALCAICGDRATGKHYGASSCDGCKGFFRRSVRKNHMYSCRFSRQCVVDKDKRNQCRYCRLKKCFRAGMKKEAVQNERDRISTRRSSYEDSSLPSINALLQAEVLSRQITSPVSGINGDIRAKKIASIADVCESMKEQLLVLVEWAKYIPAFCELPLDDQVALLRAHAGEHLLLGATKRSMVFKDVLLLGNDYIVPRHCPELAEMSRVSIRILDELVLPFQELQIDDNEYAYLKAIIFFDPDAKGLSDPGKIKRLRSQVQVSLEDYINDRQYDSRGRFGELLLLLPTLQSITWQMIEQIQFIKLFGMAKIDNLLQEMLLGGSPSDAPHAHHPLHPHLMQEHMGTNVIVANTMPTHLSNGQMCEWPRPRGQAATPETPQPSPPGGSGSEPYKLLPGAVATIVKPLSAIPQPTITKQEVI
Chain of Bile acid receptor (Homo sapiens) (Q96RI1 whole entry, looked up, the tested form may be a part): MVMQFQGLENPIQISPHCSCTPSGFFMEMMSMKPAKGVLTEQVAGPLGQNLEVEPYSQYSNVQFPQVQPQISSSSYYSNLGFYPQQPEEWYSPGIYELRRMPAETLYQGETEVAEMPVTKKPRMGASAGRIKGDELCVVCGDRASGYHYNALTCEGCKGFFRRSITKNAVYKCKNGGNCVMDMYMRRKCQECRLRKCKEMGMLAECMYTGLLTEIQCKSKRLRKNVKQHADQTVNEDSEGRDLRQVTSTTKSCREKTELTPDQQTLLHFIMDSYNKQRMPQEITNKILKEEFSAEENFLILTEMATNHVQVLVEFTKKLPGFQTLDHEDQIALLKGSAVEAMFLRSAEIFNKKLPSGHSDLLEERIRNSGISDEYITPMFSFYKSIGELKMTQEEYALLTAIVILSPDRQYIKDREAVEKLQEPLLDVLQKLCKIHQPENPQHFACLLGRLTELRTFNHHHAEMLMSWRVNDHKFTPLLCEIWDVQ
Chain of Nuclear receptor subfamily 1 group I member 3 (Homo sapiens) (Q14994 whole entry, looked up, the tested form may be a part): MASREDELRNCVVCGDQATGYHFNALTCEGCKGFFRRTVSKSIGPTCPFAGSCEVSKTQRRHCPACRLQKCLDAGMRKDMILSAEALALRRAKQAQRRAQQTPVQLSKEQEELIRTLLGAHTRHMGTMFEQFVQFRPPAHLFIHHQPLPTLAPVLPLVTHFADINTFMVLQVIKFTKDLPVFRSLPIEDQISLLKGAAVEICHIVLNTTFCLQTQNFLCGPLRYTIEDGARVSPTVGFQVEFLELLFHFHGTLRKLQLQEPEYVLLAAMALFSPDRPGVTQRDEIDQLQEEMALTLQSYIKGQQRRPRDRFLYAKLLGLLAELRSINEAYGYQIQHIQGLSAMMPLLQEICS
Chain of Nuclear respiratory factor 1 (Homo sapiens) (Q16656 whole entry, looked up): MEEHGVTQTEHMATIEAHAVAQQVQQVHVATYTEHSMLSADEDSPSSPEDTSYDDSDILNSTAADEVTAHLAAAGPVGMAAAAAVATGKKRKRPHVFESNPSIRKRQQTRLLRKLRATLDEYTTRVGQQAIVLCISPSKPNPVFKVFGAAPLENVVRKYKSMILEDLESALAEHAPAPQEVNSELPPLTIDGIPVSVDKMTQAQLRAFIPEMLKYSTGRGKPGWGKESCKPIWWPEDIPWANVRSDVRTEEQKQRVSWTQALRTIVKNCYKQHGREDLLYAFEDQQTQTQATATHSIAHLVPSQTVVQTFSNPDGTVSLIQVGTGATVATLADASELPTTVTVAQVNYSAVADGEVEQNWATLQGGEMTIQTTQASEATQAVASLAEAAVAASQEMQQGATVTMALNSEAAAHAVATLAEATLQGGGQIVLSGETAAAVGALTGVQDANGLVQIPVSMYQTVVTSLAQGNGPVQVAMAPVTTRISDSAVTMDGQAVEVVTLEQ
Chain of Myc proto-oncogene protein (Homo sapiens) (P01106 whole entry, looked up): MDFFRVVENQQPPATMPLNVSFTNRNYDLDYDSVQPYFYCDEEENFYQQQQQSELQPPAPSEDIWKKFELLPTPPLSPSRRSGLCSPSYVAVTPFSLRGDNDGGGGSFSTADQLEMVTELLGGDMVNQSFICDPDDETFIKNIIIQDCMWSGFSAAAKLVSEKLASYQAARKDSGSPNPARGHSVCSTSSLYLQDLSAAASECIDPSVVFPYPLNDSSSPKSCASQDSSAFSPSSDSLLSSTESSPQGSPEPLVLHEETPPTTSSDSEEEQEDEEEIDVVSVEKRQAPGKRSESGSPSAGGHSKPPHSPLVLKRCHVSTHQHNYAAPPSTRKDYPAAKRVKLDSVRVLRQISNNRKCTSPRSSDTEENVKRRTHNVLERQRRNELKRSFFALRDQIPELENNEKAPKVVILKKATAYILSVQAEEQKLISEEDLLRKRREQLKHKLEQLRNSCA
Chain of Transcriptional activator Myb (Homo sapiens) (P10242 whole entry, looked up): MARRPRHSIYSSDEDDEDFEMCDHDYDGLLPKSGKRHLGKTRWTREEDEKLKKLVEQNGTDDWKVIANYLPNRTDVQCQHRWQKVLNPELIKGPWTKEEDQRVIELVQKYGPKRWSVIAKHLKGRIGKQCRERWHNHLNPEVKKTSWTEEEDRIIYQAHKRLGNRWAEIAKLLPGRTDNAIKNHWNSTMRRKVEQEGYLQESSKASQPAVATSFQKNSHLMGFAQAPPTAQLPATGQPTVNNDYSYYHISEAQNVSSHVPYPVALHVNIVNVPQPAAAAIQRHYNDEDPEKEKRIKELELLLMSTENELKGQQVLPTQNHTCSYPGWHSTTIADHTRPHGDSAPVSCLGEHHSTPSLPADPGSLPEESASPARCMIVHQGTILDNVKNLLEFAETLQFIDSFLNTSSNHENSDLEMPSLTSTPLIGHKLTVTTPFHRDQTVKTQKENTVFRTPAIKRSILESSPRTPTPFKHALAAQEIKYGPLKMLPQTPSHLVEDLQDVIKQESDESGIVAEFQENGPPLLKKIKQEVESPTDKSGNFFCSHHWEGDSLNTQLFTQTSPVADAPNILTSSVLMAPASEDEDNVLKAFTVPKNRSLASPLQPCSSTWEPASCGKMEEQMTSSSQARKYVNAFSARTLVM
Chain of X-box-binding protein 1 (Homo sapiens) (P17861 whole entry, looked up): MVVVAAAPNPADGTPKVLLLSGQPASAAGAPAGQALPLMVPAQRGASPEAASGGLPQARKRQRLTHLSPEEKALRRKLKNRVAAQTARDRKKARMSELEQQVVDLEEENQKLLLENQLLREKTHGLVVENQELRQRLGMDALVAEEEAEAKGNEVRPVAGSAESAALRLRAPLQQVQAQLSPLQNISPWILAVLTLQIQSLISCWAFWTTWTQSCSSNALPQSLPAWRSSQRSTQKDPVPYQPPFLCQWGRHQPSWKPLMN
Chain of Estrogen receptor (Homo sapiens) (P03372 whole entry, looked up, the tested form may be a part): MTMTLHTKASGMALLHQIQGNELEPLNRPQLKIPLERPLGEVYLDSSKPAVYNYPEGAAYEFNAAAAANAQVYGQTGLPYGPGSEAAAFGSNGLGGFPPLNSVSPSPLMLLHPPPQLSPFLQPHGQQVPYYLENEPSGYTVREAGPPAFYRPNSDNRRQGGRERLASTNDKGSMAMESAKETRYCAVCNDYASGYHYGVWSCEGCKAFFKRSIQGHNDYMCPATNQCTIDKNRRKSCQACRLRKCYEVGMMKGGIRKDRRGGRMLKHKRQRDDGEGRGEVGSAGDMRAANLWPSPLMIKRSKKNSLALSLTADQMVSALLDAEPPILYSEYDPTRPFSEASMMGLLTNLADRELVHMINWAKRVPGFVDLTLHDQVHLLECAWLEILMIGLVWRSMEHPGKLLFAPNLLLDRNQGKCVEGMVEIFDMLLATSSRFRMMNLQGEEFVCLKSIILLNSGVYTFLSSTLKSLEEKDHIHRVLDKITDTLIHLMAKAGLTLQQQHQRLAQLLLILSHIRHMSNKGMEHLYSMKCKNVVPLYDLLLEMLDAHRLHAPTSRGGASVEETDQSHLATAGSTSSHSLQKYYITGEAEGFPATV
Chain of Oxysterols receptor LXR-alpha (Homo sapiens) (Q13133 whole entry, looked up, the tested form may be a part): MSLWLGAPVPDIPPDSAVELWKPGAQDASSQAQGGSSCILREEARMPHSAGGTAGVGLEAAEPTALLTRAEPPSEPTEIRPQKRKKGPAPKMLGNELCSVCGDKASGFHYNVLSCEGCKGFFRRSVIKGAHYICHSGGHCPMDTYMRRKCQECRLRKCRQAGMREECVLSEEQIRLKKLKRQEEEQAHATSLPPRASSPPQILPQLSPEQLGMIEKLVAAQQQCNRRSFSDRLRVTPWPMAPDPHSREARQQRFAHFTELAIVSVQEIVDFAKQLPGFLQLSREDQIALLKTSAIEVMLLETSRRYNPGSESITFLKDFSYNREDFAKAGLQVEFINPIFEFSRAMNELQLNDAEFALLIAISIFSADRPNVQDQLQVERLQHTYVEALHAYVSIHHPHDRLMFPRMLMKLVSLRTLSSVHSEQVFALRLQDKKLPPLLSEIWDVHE

On to `CC[N+](CC)(CC)CC`, for which the compound was called inactive in experiment [1], in experiment [2], in experiment [3], in [4], in experiment [5] and in [6]. Also, the compound was called inactive in experiment [7], in experiment [8], in experiment [9] and in experiment [10].
Take `ClCCCCl`: the result in experiment [1], in experiment [2], in [11], in experiment [5], in experiment [6] and in experiment [12] was inactive. Moreover, the compound was classed as inactive in experiment [7], in experiment [8], in experiment [9] and in [10].
Consider `Cc1cccc(OP(=O)(Oc2cccc(C)c2)Oc2cccc(C)c2)c1`, for which the result in experiment [1], in experiment [2], in [13], in experiment [11], in experiment [6] and in [12] was inactive. Besides, the outcome in [7], in experiment [8], in experiment [9] and in experiment [10] was inactive.
Consider `C1CN2CCN1CC2`, for which the compound was classed as inactive in experiment [1], in [2], in experiment [13], in experiment [3], in experiment [14] and in [6]. Besides, the outcome in experiment [12], in experiment [7], in [8], in experiment [9] and in [10] was inactive.
In the case of `C=C(C)C(=O)OCCCCOC(=O)C(=C)C`, the result in experiment [15], in experiment [16], in experiment [2], in experiment [13], in experiment [3] and in experiment [17] was inactive. Also, the outcome in [14], in [6], in experiment [7], in [8], in experiment [9] and in experiment [10] was inactive.
Consider `Nc1cccnc1`, for which the outcome in [1], in experiment [2], in experiment [17], in experiment [5], in experiment [6] and in [12] was inactive. The call in experiment [7], in experiment [8], in experiment [9] and in experiment [10] was inactive.
Turning to `O=C(NC(=O)c1c(F)cccc1F)Nc1cc(Cl)c(F)c(Cl)c1F`, the result in [1], in [2], in experiment [5], in experiment [6], in [7] and in [8] was inactive. Moreover, the outcome in [9] and in [10] was inactive.
Turning to `CC1(C)[C@H](C(=O)O[C@H](C#N)c2cccc(Oc3ccccc3)c2)[C@@H]1/C=C(\Cl)C(F)(F)F`, the compound was classed as inactive in experiment [1], in [2], in experiment [3], in experiment [18], in experiment [11] and in experiment [14]. Also, the result in [6], in experiment [12], in experiment [7], in [8], in experiment [9] and in experiment [10] was inactive.
As for `C=CC(=O)NC(C)(C)CC(C)=O`, the result in [1], in [2], in experiment [3], in experiment [4], in experiment [14] and in experiment [5] was inactive. Besides, the compound was called inactive in experiment [6], in [7], in experiment [8], in experiment [9] and in experiment [10].
In general, AC50 refers to the midpoint of the concentration-response curve, whichever way the signal moves. On to `O=C1c2ccccc2C(=O)C1C(=O)C(c1ccccc1)c1ccc(Cl)cc1` (centres undefined), for which the compound was called inactive in experiment [15], in experiment [16], in [19], in experiment [20], in [18] and in experiment [9]. The AC50 was 5.66 µM (active) in experiment [2], 163 µM (active) in experiment [13], 173 µM (active) in [7] and 27.1 µM (active) in experiment [10].

The record behind these values is PubChem BioAssay (EPA / NIEHS).
